Screening data as filed in PubChem BioAssay.
NOMO-1 viab: STK33 inhibitor candidate reducing NOMO-1 cell viability. NOMO-1 AML viability, CellTiter-Glo luminescence, 72 h. inhibition, % (concentration not given with the values). hit rate 7.5% among 37,000. AID 2330; in the data active means inhibition above about 80%; inconclusive means no clear call, values can overlap the other calls
STK33 kin inh: blocks human STK33 kinase activity | Q9BYT3 | ADP-Glo luminescence, MBP substrate | inhibition, % at 12.5 µM | hit rate 0.44% among 27,000; in the data active means inhibition above about 20%; inconclusive means no clear call, values can overlap the other calls
ID4 SMM: binders of human ID4 protein | hit rate 1.2% among 31,000 | AID 624137 | calls only | P47928 | small molecule microarray, Flag-ID4 binding, fluorescence F/B; call rule not given here;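 further: a binder raises fluorescence above local background on the spot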
Target sequence (P47928 whole entry, looked up): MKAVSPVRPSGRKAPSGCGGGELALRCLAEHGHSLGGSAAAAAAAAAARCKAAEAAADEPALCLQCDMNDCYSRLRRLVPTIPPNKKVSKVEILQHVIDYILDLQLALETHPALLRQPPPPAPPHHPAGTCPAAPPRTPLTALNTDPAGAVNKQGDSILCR
mut p53 react: mutant p53 pathway reactivation | hit rate 1.5% among 28,000 | AID 624151 | SW480 PUMA-promoter luciferase | activation, % at 9.98 µM; in the data active means activation above about 52%; inconclusive means no clear call, values can overlap the other calls
* = called active by the depositor; i = inactive; u = inconclusive; x = not tested or not shown; + = active, no number; ! = a repeat was not active. Only a selection was taken, and hits are over-represented in it overall.

SMILES	NOMO-1 viab	STK33 kin inh	ID4 SMM	mut p53 react
Cc1ccc(Cl)cc1NC(=O)CC(C(=O)O)N(C)C (stereo unspecified)	3.2	0.6	i	-12.1
C[C@H](CO)N1C[C@H](C)[C@@H](CN(C)Cc2ccc3c(c2)OCO3)Oc2ccc(NC(=O)CCCCCC(=O)Nc3ccccc3N)cc2C1=O	-18.7	x	x	x
C[C@@H]1CN([C@H](C)CO)C(=O)c2cccc(NC(=O)CCCCCC(=O)Nc3ccccc3N)c2O[C@@H]1CN(C)Cc1ccc(C(F)(F)F)cc1	114.6*	x	x	x
COC(=O)c1ccccc1NC(=O)NCc1ccc(C(=O)O)cc1	-18.9	0.6	+	-3.6
Cc1cc(Cl)ccc1OC(C)C(=O)Nc1cc(C(=O)O)cc(C(=O)O)c1 (stereo unspecified)	-11.2	-4.7	i	1.1
C[C@H]1CN([C@@H](C)CO)C(=O)Cc2cc(N(C)C)ccc2O[C@H]1CN(C)S(=O)(=O)c1ccc(Cl)cc1	115.3*	-5.8	x	x
Cc1c(C(=O)Nc2nnc(SCc3ccccc3F)s2)oc2ccccc12	-9.1	8.4	i	24.3
COc1ccc(NC(=O)Nc2ccc3c(c2)C(=O)N([C@@H](C)CO)C[C@@H](C)[C@H](CN(C)Cc2ccc(Oc4ccccc4)cc2)O3)cc1	-4.2	x	x	x
C[C@H]1CN([C@@H](C)CO)C(=O)Cc2cc(NC(=O)Nc3cccc4ccccc34)ccc2O[C@H]1CN(C)Cc1ccc(C(=O)Nc2ccccc2N)cc1	105.2*	x	x	x
C[C@@H]1CN([C@@H](C)CO)S(=O)(=O)c2ccc(C#CC3(O)CCCC3)cc2O[C@@H]1CN(C)C(=O)c1ccncc1	x	x	i	5.7
CC(=O)Nc1nonc1-c1nc2ccccc2n1Cc1ccc(Cl)cc1Cl	u	-2.2	i	-20.2
C[C@H](CO)N1C[C@H](C)[C@H](CN(C)Cc2ccc(C(=O)Nc3ccccc3N)cc2)Oc2c(NS(=O)(=O)c3ccccc3)cccc2C1=O	138.8*	x	x	x
Cc1c(NC(=S)NCCc2c[nH]c3ccccc23)c(=O)n(-c2ccccc2)n1C	2.6	0.3	+	1.6
CC12CCC(c3c1nn(-c1ccccc1)c3C(F)(F)F)C2(C)C (stereo unspecified)	122.6*	x	x	x
C[C@H]1CN([C@@H](C)CO)C(=O)c2cc(NC(=O)NC3CCCCC3)ccc2O[C@H]1CN(C)Cc1ccc(C(=O)Nc2ccccc2N)cc1	59.4	x	x	x
CCCC(=O)n1nc(-c2ccccc2)nc1NCc1ccco1	4.7	2.7	i	49.8
C[C@H]1CN([C@@H](C)CO)C(=O)Cc2cc(NC(=O)c3ccncc3)ccc2O[C@H]1CN(C)Cc1ccc(C(=O)Nc2ccccc2N)cc1	126.0*	x	x	x
Cc1ccc(S(=O)(=O)Nc2cccc3c2O[C@@H](CN(C)Cc2ccccc2)[C@@H](C)CN([C@H](C)CO)C3=O)cc1	11.7	x	x	x
COc1ccccc1S(=O)(=O)N[C@H]1C=C[C@H](CC(=O)NCc2cccc(F)c2)O[C@H]1CO	x	x	i	x
CCOC(=O)c1nonc1N	-16.3	x	x	x
C[C@H](CO)N1C[C@H](C)[C@@H](CN(C)Cc2ccc(Cl)c(Cl)c2)Oc2ccc(NC(=O)Nc3ccc4c(c3)OCO4)cc2C1=O	100.6*	x	i	-17.4
CCCc1cc(=O)[nH]c(Nc2nc(C)c3ccc(OC)cc3n2)n1	20.6	-3.5	i	32.8
C[C@@H]1CN([C@H](C)CO)C(=O)Cc2cc(NC(=O)Cc3cn(C)c4ccccc34)ccc2O[C@@H]1CN(C)Cc1ccc(-c2ccccc2)cc1	110.2*	-1.6	x	x
Cc1cc(OCC(=O)Nc2ccc(O)c(-c3nc4ccccc4o3)c2)ccc1Cl	107.3*	2.1	i	-62.5
COc1ccc(NC(=O)Nc2cccc3c2O[C@@H](CN(C)Cc2ccc(C(F)(F)F)cc2)[C@H](C)CN([C@@H](C)CO)C3=O)cc1	98.2*	x	x	x
SMILES	NOMO-1 viab	STK33 kin inh	ID4 SMM	mut p53 react
C[C@@H]1CN([C@H](C)CO)C(=O)c2cc(NC(=O)Nc3ccc4c(c3)OCO4)ccc2O[C@@H]1CN(C)S(=O)(=O)c1ccc(F)cc1	95.0*	x	i	-54.3
COc1ccc(CN(C)C[C@@H]2Oc3ccc(NC(=O)CCCCCC(=O)Nc4ccccc4N)cc3CC(=O)N([C@H](C)CO)C[C@@H]2C)cc1	124.2*	x	x	x
Cc1ccc(NC(=O)COc2ccc(Cl)cc2C)c([N+](=O)[O-])c1	13.5	3.7	i	63.8*
C[C@@H]1CN([C@H](C)CO)C(=O)Cc2cc(NC(=O)Nc3ccc4c(c3)OCO4)ccc2O[C@H]1CN(C)Cc1ccccc1	-0.6	-4.3	x	x
O=C1c2ccccc2-c2c(NCCc3ccccc3)c(=O)[nH]c3cccc1c23	115.0*	x	x	x
Oc1ccc2c(c1O)OCC1c3cc4c(cc3OC21)OCO4 (stereo unspecified)	105.2*	1.2	i	-32.4
OC(COc1ccc(F)cc1)(c1ccc(Cl)cc1)c1ccc(Cl)cc1	121.1*	x	x	x
C[C@H](CO)N1C[C@H](C)[C@@H](CN(C)C(=O)Nc2ccc(F)cc2)Oc2ccc(NC(=O)C3CCCCC3)cc2CC1=O	x	x	x	-2.1
COc1ccc(/C=C/C(=O)c2cc(O)ccc2O)cc1	64.5	-6.8	x	x
CN1C(=O)C(CC(=O)Nc2ccc(Cl)cc2)N(Cc2ccco2)C1=S (stereo unspecified)	152.2*	1.0	i	15.2
CCN1C(=O)C=CC1=O	98.4*	-4.5	i	-0.4
COc1ccccc1NC(=O)c1c(NC(=O)c2ccco2)sc(C)c1C	44.6	1.9	i	76.4*
C[C@@H]1CN([C@H](C)CO)C(=O)c2cccc(NC(=O)Nc3ccc(C(F)(F)F)cc3)c2O[C@H]1CN(C)C(=O)Nc1ccccc1	93.3*	x	x	x
O=C(CC1(O)C(=O)N(Cc2ccccc2)c2ccc(Br)cc21)c1ccc2c(c1)OCCO2 (stereo unspecified)	4.9	1.0	i	-7.3
COC(=O)c1ccc(NC(=O)CSc2nc3ccccc3c(=O)n2-c2ccc(C)cc2)cc1	47.6	0.7	i	12.9
C[C@H]1CN([C@@H](C)CO)C(=O)c2cccc(NC(=O)c3nc4ccccc4s3)c2O[C@H]1CN(C)CC1CCCCC1	50.4	x	x	x
COc1ccc(S(=O)(=O)Nc2ccc3c(c2)CC(=O)N([C@H](C)CO)C[C@H](C)[C@H](CN(C)C(=O)Nc2cccc4ccccc24)O3)cc1	8.7	3.2	x	x
Cc1nc2ccccc2n1CC(O)COc1ccc(C(=O)O)cc1 (stereo unspecified)	-0.6	-0.5	i	3.9
O=c1c(OC2OCC(O)C(O)C2O)c(-c2ccc(O)c(O)c2)oc2cc(O)cc(O)c12 (stereo unspecified)	x	1.6	i	-0.4
NC(N)=NC(N)=Nc1ccccc1	-21.5	2.8	x	x
CCOC(=O)c1cccc(NC(=O)COc2ccc(Br)cc2)c1	27.5	2.4	i	2.1
